The values that follow come from PubChem BioAssay AID485297 (National Center for Advancing Translational Sciences (NCATS), 2010).

The campaign covered roughly 320,000 compounds. About 9,100 (2.8%) were called active. Not shown: some 3% with an inconclusive outcome. The entries come from a sample that favours actives as a whole. Unmarked numbers belong to inactive results. Calls come from the whole dose curve; as a rule, active = well fitted activation curve with a large enough effect; inconclusive = small, poorly fitted or top-dose-only effect; inactive = no such curve, though single readings can be large or run the other way.
Potency is the fitted concentration of half-maximal effect.

The test is described as follows: qHTS Assay for Rab9 Promoter Activators. For activation, negative = inhibition: % of control where 0% means no effect. Note: nearly all actives have a fitted effect of over 60% in size. The note with it: Huh7 Rab9 promoter-luciferase reporter, luminescence, 24 h; series mostly up to 9.22 µM; activation, negative = inhibition: at the top concentration. The essentials: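 Luminescence from Amplite-detected luciferase (10 minutes, ambient) reports Rab9 promoter activation. Before that, stable Rab9-luciferase Huh7 cells (1500/well, reduced-serum OP-MEM I plus 10% FBS) were exposed to compound for 24 hours at 37C.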
On the technique in general: qHTS replaces the single test concentration by a dilution series.
Take `O=C(Nc1cc(C(F)(F)F)ccc1Cl)C(=O)N1CCCCC1`: the “activation, negative = inhibition” value was -2.62%. Same read-out and setting: next, `O=C(CN1CCCCC1)NC(=O)Nc1ccccc1F`: 22.7%.

On to `Cc1cccc(-c2noc(-c3ccc(F)cc3)n2)c1`, for which the Potency is 0.224 µM (active).

As to `Cc1cc(C)cc(OCC(=O)OCC(=O)NC2CCCC2)c1`, the “activation, negative = inhibition” value is 0.384%. For `COc1ccc(C(=O)N/N=c2\oc3ccccc3cc2C(N)=O)cc1`, the “activation, negative = inhibition” value was 11%. In the case of `O=C(Nc1ccc2sc3ccccc3c(=O)c2c1)c1ccccc1Cl`, the Potency is 2.82 µM (active). `CCOc1ccc(/C(O)=C2\C(=O)C(=O)N(c3ccc(OC)cc3)C2c2ccccc2[N+](=O)[O-])cc1` (centres undefined): the Potency is 0.398 µM (active). For the molecule `Nc1c(C(=O)OCC(=O)Nc2ccc(OC(F)F)cc2)[nH]c(=O)[nH]c1=O`, the “activation, negative = inhibition” value is 0.105%.

For the molecule `Nc1nonc1C(=O)NCCc1ccccc1`, the “activation, negative = inhibition” value is -3.41%.

For the molecule `COc1ccc(/C=N/Nc2nc(-c3ccc(C)cc3)c(C#N)c(=O)[nH]2)cc1`, the “activation, negative = inhibition” value is 4.07%. Consider `CCn1c2ccc(F)cc2c2nnc(SCCN3CCOCC3)nc21`, for which the “activation, negative = inhibition” value was 0.369%.

As for `COc1ccc(C[C@H](C(=O)O)N2C(=O)c3ccc(C(=O)O)cc3C2=O)cc1`, the “activation, negative = inhibition” value is -0.624%. Regarding `Cc1nc(-c2ccc(NC(=O)c3cccs3)cc2)cs1`, the Potency is 0.398 µM (active). With `Cc1ccc(NC(=O)c2cc3ccccc3o2)cc1`, the Potency was 3.98 µM (active). Regarding `CN(C)CCCN(C(=O)c1ccc(S(=O)(=O)N2CCCCCC2)cc1)c1nc2ccc(Br)cc2s1`, the “activation, negative = inhibition” value was -1.22%.

As for `COc1ccccc1C(CNC(=O)c1cccc(S(=O)(=O)Nc2ccc(F)cc2)c1)N(C)C` (centres undefined), the “activation, negative = inhibition” value was -11.7%. Regarding `CN(CC(=O)Nc1cccc(F)c1)C(=O)CC1CCCC1`, the “activation, negative = inhibition” value was 0.609%. Still for that read-out and setting: next, `CCOC(=O)c1sc(NC(=O)c2cc(S(=O)(=O)N3CCOCC3)ccc2C)nc1C`: -2.46%; `COc1ccc(CNC(=O)c2ccc(NS(=O)(=O)c3ccc4[nH]c(=O)[nH]c4c3)cc2)cc1OC`: 0.821%; `CC(=O)Nc1ccc(S(=O)(=O)Nc2cccc(NC(=O)C(C)(C)C)c2)cc1`: -4.58%. Regarding `COc1ccc(-c2noc(CSc3ccc(C)cc3)n2)cc1`, the “activation, negative = inhibition” value was -4.26%.

`O=C(CCc1nc2sc3c(c2c(=O)[nH]1)CCCC3)NCC(=O)Nc1ccccc1Br`: the “activation, negative = inhibition” value was -0.0082%. `CC(C)C(=O)NCc1cc(-c2ccc(Cl)cc2)no1`: the “activation, negative = inhibition” value is 2.91%. `FC(F)(F)c1ccnc(Oc2ccc(C3=NCCS3)cc2)c1`: the Potency is 0.708 µM (active). As for `CCSc1nnc(NC(=O)c2ccc(C)cc2)s1`, the Potency was 2.24 µM (active).

As for `Cc1cccc(-c2noc(CCC(=O)NC3CCCC3)n2)c1`, the “activation, negative = inhibition” value was 10.7%. Take `CC(C)N(Cc1nnc(-c2ccccc2Br)o1)C(=O)c1cc(Cl)nc2ccccc12`: the “activation, negative = inhibition” value was -1.96%.

`CC(=O)Oc1ccc(-c2cccc(C(=O)N3CCCCC3)c2)cc1`: the “activation, negative = inhibition” value is 11.6%. Turning to `O=C(Nc1cccc(NC(=O)c2ccc(Br)cc2)c1)c1ccccc1`, the “activation, negative = inhibition” value is -4.51%. For `O=C1OC2(CCCCC2)CC2=C1C1O[C@](c3ccsc3)(Cc3ccccc31)O2`, the “activation, negative = inhibition” value was 1.46% [at 1.84 µM]. As to `COc1cc2ccccc2cc1C(=O)Nc1ccncc1`, the “activation, negative = inhibition” value was 18.7%.

As to `Cc1ccc2c(N)c(C(=O)c3ccccc3)sc2n1`, the Potency is 3.16 µM (active). Take `CCN(C(=O)COC(=O)CCOc1cccc(C)c1)c1c(N)n(Cc2ccccc2)c(=O)[nH]c1=O`: the “activation, negative = inhibition” value was -6.63%. Take `O=C(CN1CCN(S(=O)(=O)/C=C/c2ccccc2)CC1)Nc1ccc(N2CCOCC2)cc1`: the “activation, negative = inhibition” value is 0.34%. The same measure, in the same setting: next, `C/C=C(/C)C(=O)O[C@@H]1c2cc3c(c4c2[C@@]2(CO4)C(=O)C(OC)=C(OC)C=C2C[C@@H](C)[C@H]1C)OCO3`: -1.59%; `Cc1nn(Cc2ccccc2)c(C)c1CNC(=O)c1ccc(F)c(S(=O)(=O)N2CCOCC2)c1`: -2.2%.

On to `COc1ccccc1-c1nn(Cc2ccccc2)cc1C(=O)N1CCN(c2ncccn2)CC1`, for which the “activation, negative = inhibition” value is 0.929%.

Take `Cc1ccc(NC(=O)CN(C)C(=O)c2cccc(S(=O)(=O)N3CCCC3)c2)cc1`: the “activation, negative = inhibition” value is 1.79%.

For the molecule `CCc1ccc(-c2nn(-c3ccccc3C)cc2C(=O)N2CCN(C3CCS(=O)(=O)C3)CC2)cc1` (centres undefined), the “activation, negative = inhibition” value is 0.12%. Same read-out and setting: next, `Cc1nn2c(=O)cc(COC(=O)c3ccc(NC(=O)C(C)(C)C)cc3)nc2s1`: -12.2%; `CC(NC(=O)c1cccc(S(=O)(=O)N2CCc3ccccc3C2)c1)c1ccco1` (centres undefined): -7.93%. Regarding `Cc1ccc2c(c1)c1ncnc(N3CCc4ccccc4C3)c1n2C`, the “activation, negative = inhibition” value was 28.8%. On to `COc1ccc(CCNC(=O)COC(=O)C2CC2C)cc1` (centres undefined), for which the “activation, negative = inhibition” value is -2.84%. On the same count and under the same terms, next, `Cc1cc(NC(=O)COc2ccc([N+](=O)[O-])cc2)no1`: 2.19%; `C/C(N)=C(/C#N)C(=O)COC(=O)CNS(=O)(=O)c1ccc(C)cc1`: 14.1%; `O=C(COC(=O)c1ncc(Cl)c(Cl)c1Cl)NCc1ccccc1`: -2.67%. The same measure, in the same setting: next, `Cn1c2cc(B(O)O)sc2c2cnn(Cc3ccccc3F)c(=O)c21`: -3.22%; `COc1ccc(F)cc1C(=O)COC(=O)c1n[nH]c(=O)c2ccccc12`: -2.55%. Turning to `Cc1ccc(NC(=O)COC(=O)C2C3CC4OC(=O)C2C4C3)cc1Cl` (centres undefined), the “activation, negative = inhibition” value was 3.77%. On to `COC(=O)C1=CO[C@@H](O[C@@H]2O[C@H](CO)[C@@H](O)[C@H](O)[C@H]2O)C2C1C[C@H](O)[C@@H]2C` (some centres undefined), for which the “activation, negative = inhibition” value is -1.85%. Turning to `Cc1cccc(CSc2nnc(NC(=O)CSc3nnc(C)s3)s2)c1`, the “activation, negative = inhibition” value is 0.771%.

Regarding `Cc1nc(NC(=O)c2ccc3c(c2)OCCO3)ccc1Br`, the Potency was 0.562 µM (active). As to `O=C(Nc1ccc(Cl)cc1)/C(=C1\CCCN1)[N+](=O)[O-]`, the Potency is 2.82 µM (active).

Turning to `O=C(c1cc(-c2cccs2)on1)N1CCCCC1`, the Potency is 0.562 µM (active). Take `CC(=O)Nc1cccc(C(=O)OCC(=O)Nc2nnc(-c3ccccc3)o2)c1`: the “activation, negative = inhibition” value is -1.13%. Turning to `O=C1c2cccc3c([N+](=O)[O-])ccc(c23)C(=O)N1CC1CCCO1` (centres undefined), the “activation, negative = inhibition” value is -27.7%. `O=C(Nc1ccc(C(F)(F)F)cc1)c1cccc(-n2cnnn2)c1`: the “activation, negative = inhibition” value is 0.871%.

As to `CCCn1c(CCNc2nc(-c3ccc(OC)cc3)cs2)nc2ccccc21`, the “activation, negative = inhibition” value is 4.91%. On the same count and under the same terms, next, `O=S(=O)(Nc1cc(Cl)ccc1N1CCOCC1)c1ccccc1Cl`: -2.12%; `COc1ccc(Cc2nnc(NC(=O)c3ccc(OC)cc3OC)s2)cc1`: 28.2%. Take `COc1ccc(Cc2nc3ccc(C(=O)NCC4CCOCC4)cc3o2)cc1OC`: the “activation, negative = inhibition” value is 24.7%. Take `Nc1ccc2nn(-c3ccc(Cl)cc3)nc2c1`: the Potency was 0.224 µM (active). `O=C1CCC(=O)N(c2ccccc2)N1`: the “activation, negative = inhibition” value was -7.48%. Take `O=C(c1ccc(Cl)cc1)c1cnc(Nc2ccccc2)s1`: the Potency is 3.98 µM (active). As for `CCCCOc1ccc(-c2nnc(-c3ccco3)o2)cc1`, the Potency is 1.41 µM (active). Consider `CCN(CC(=O)Nc1ccc(OC)cc1)C(=O)c1ccc(Cl)c(S(=O)(=O)N2CCCC2)c1`, for which the “activation, negative = inhibition” value is -1.06%.

Turning to `CCCCNC(=O)C(=O)c1ccccc1NC(C)=O`, the “activation, negative = inhibition” value is 5.62%. The same measure, in the same setting: next, `COc1ccccc1OCCNC(=O)CCNC(=O)c1ccccc1Cl`: 0.337%; `O=C(/C=C/c1ccccc1)Nc1nnc(SCC(=O)c2ccc3ccccc3c2)s1`: 3.06%.
